# Screening results deposited in PubChem BioAssay by National Center for Advancing Translational Sciences (NCATS).
# The list is not random: actives were taken first. Their share in the collection is about 9.2%.
# Rab9 promoter act: activates the Rab9 promoter; Huh7 Rab9 promoter-luciferase reporter, luminescence, 24 h; Potency, µM (titrated, usually from 9.22 µM), without a hit: top-dose activation, negative = inhibition, usual class: activators; 320,000 tested, 2.8% active; AID 485297; note: % of control where 0% means no effect; nearly all actives have a fitted effect of over 60% in size
#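 Cell-based reporter: Huh7 stable for Rab9 promoter-driven luciferase, plated in reduced-serum medium with 10% FBS at 1500 cells/well, compound-treated 24 h at 37 °C, luminescence read after 10 min reagent.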
# ELG1 genotoxic: genotoxicity induction in ELG1-luciferase HEK293T cells. HEK293T ELG1-luciferase reporter, luminescence, 16 h. Potency, µM (highest dose often 46 µM), for the others: at the top dose activity change, positive = activation, hits mostly activators. 330,000 tested, 1.3% active; note: % of control where 0% means no effect; nearly all actives have a fitted effect of over 60% in size
#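 DMSO vehicle served as control against compound-treated ELG1-luciferase HEK293T cells; exposure lasted 16 hr at 37 °C and 5% CO2, followed by ONE-Glo luminescence detection after 30 min.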
# ELG1 repair inh: blocks ELG1-dependent DNA repair in HEK293T cells; HEK293T ELG1-luciferase reporter, luminescence, 16 h; DNA damage induced by 5-fluorouridine; Potency, µM (series often up to 46.1 µM), without a hit: at the highest dose activity change, negative = inhibition, most hits filed as inhibitors; 330,000 tested, 2.3% active; note: % is set by controls: 0 for no effect and ±100 for the full control effect; nearly all actives have a fitted effect of over 55% in size
#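 Overnight (16 hr) co-exposure of 2,000 cells/well to 5-fluorouridine and compound at 37 °C preceded detection. Luciferase was quantified via ONE-Glo luminescence; loss of signal denotes inhibition.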
# SMN2 splice enh: increases expression of the SMN2 splice variant. 210,000 tested, 2.8% active. AID 1458. HEK293 SMN2-luciferase splicing reporter, luminescence, 30-36 h. Potency, µM (highest dose often 46.1 µM), without a hit: at the highest dose activity change, positive = activation, actives largely listed as activators; note: % of control where 0% means no effect; nearly all actives have a fitted effect of over 55% in size
#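 HEK293 cells carry an SMN2 minigene-luciferase reporter in which exon 7 inclusion puts luciferase in frame. Cells were seeded at 2000 cells/well, attached for 10-12 hours, then exposed to compounds for 30-36 hours at 37C before ONE-Glo luminescence.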
# NPC1 promoter act: activates the NPC1 promoter | 320,000 tested, 2.4% active | Potency, µM (titrated, usually from 9.22 µM), for inactives: top-dose activation, usual class: activators | Huh7 NPC1 promoter luciferase reporter, 24 h; note: % of control where 0% means no effect; nearly all actives have a fitted effect of over 60% in size
#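 Stable NPC1-promoter luciferase Huh7 line; cpd (DMSO) 24 h, 37 °C, 5% CO2; Amplite luciferase reagent 10 min RT; luminescence readout. qHTS format.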
# FLuc modulator: counter-screen for miR-21 project: firefly luciferase inhibitors or activators; purified FLuc, Km substrates, luminescence inhibition; AID 588342; P08659; Potency, µM (titrated, usually from 57.5 µM), inactives show at the top dose activity change, negative = inhibition, actives largely listed as inhibitors; 360,000 tested, 6.9% active;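 note: plate controls were vehicle for no effect and reference inhibitor for full effect; nearly all actives have a fitted effect of over 55% in size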
# Target sequence (P08659 whole entry, looked up): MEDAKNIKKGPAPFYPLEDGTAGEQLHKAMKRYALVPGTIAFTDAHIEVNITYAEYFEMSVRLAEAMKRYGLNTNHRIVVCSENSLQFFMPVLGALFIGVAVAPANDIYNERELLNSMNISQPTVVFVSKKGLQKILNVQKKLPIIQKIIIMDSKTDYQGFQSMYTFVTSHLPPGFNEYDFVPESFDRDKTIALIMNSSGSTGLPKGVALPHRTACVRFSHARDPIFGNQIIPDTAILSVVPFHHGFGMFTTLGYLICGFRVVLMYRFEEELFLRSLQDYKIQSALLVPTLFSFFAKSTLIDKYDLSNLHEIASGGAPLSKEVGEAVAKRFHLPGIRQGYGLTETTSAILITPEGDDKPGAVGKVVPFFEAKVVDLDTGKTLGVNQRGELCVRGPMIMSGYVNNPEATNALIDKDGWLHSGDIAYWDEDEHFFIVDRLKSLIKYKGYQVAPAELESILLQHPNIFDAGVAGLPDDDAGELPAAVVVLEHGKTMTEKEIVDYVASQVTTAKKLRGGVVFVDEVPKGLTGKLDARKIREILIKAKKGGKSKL
#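 Purified P. pyralis luciferase (10nM final) with 10uM D-luciferin and 10uM ATP (Km levels) in 50mM Tris acetate pH 7.5, 10mM Mg acetate, 0.01% Tween-20, 0.05% BSA; qHTS 6-point titration, ~60 µM downward; luminescence read.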
# Starred values were filed as active, the others as inactive; ? = inconclusive; . = not tested or not shown; [ ] = another dose, or the depositor's remark. Calls come from the whole dose curve; as a rule, active = well fitted curve in the direction sought with a large enough effect; inconclusive = small, poorly fitted or top-dose-only effect, or another doubt; inactive = no such curve, though single readings can be large; an effect the other way counts as inactive or inconclusive. Potency is the fitted concentration of half-maximal effect.
SMILES,Rab9 promoter act,ELG1 genotoxic,ELG1 repair inh,SMN2 splice enh,NPC1 promoter act,FLuc modulator
Cc1ccc(N2CC(C(=O)NCc3nnnn3-c3ccc(C)c(C)c3)CC2=O)cc1C (stereo not given),.,.,.,.,.,6%
COC(=O)c1ccccc1NC(=O)CSc1nnc(-c2ccc(C)cc2)o1,?,?,?,-51%,?,?
COc1cc(OC)nc(-n2ncc(Br)c(Br)c2=O)n1,-43%,-16%,4.6µM*,-107%,-36%,5%
Oc1[nH]c2ccccc2c1N=Nc1nc(Nc2ccccc2)nc(N2CCOCC2)n1,-9%,-12%,3.7µM*,.,-11%,?
O=C(C1CCCCC1)N1CCN(c2ccnc3cc(Cl)ccc23)CC1,-15%,-9%,12µM*,.,-6%,-2%
O=C(c1cc(-c2cccs2)on1)N1CCN(C(c2ccccc2)c2ccccc2)CC1,-54%,-8%,-4%,-14%,-32%,1%
CC(C)CNC(=O)c1ccccc1NC(=O)/C=C/c1cccc([N+](=O)[O-])c1,-3%,9%,11%,-31%,-2%,3%
Cc1ccc2nccc(C(=O)N3CCCC(N4CCN(c5ccc(F)cc5)CC4)C3)c2c1 (stereo not given),-1%,-1%,12%,.,-4%,-1%
CCOc1ccc(-c2nc(CSCC(=O)NCc3ccc(C)cc3)c(C)o2)cc1,.,.,.,.,.,-13%
CCCCCO,1%,1%,6%,4%,-1%,-1%
C/C(=N/OC(=O)c1ccc(F)cc1)c1ccc(C)cc1,-8%,1%,?,-6%,1%,0.67µM*
CN(c1ccccc1C(=O)Nc1ccc2c(c1)OCCO2)S(C)(=O)=O,10%,1%,4%,-9%,-1%,2%
CSc1ncccc1C(=O)OCC(=O)c1cc(C)n(CC2CCCO2)c1C (stereo not given),0.4µM*,?,?,.,1.1µM*,0.6µM*
CCN(CC)C(=O)Oc1ccc2c(=O)c(-c3ccc(OC)cc3)c(C)oc2c1,-1%,-10%,?,-47%,-4%,?
O=C(CSc1nnc(Nc2ccccc2F)s1)Nc1cccc(S(=O)(=O)N2CCCCC2)c1,4%,2%,-11%,6%,1%,13µM*
COCC(=O)Nc1ccc(C)c(Cl)c1,1%,1%,14%,-8%,-1%,-5%
CCOC(=O)c1ccoc1CSCc1ccc(C(=O)OC)o1,17%,21µM*,0%,13%,-1%,5%
CC(=O)c1c(C)[nH]c(C(=O)OCCCCN2C(=O)c3ccccc3C2=O)c1C,-28%,-7%,6.5µM*,-48%,-31%,1%
CC1=CC2=NC(=O)/C(=C\c3cc(C)n(-c4ccccc4)c3C)C(=N)N2O1,0%,-2%,-1%,2%[1.84 µM],1%,5.4µM*
COc1ccc(-c2[nH]ncc2/C=C(/C#N)C(=O)NC2CCCCCC2)cc1,-6%,-8%,18µM*,-14%,-11%,-1%
FC(F)(F)c1nc2ccccc2nc1N/N=C\c1ccccc1,7%,1%,26%,-18%,0%,15µM*
Cc1cc(C)cc(C(=O)NC(=S)Nc2ccc3c(c2)OCCO3)c1,?,?,?,.,?,6.7µM*
COc1cc(-c2nnc(SCc3cc(=O)oc4cc(C)ccc34)o2)cc(OC)c1OC,8%,5%,12µM*,-9%,-3%,?
N#C/C(=C(/O)c1ccco1)c1nc2ccccc2s1,3.2µM*,14%,?,25%,2.2µM*,8.5µM*
CCN(CC)c1ccc2cc(C(=O)Nc3cccnc3N3CCOCC3)c(=O)oc2c1,-2%,6%,2%,.,-2%,-17%
SMILES,Rab9 promoter act,ELG1 genotoxic,ELG1 repair inh,SMN2 splice enh,NPC1 promoter act,FLuc modulator
Nc1nccnc1C(=O)N/N=C/c1ccco1,?,14%,?,.,27%,13µM*
O=c1c(-c2ccc(O)cc2)coc2cc(O)ccc12,10µM*,.,.,13µM*,9.2µM*,.
OC(COc1ccc2cc(Br)ccc2c1)CN1CCN(c2ccccn2)CC1 (stereo not given),-5%,?,14%,.,-5%,-6%
CCOC(=O)C1CCCN(CC(=O)Nc2c(C(=O)OC)[nH]c3ccc(Br)cc23)C1 (stereo not given),-16%,-20%,16µM*,.,1%,-5%
C=CCSc1nnc2c(n1)[nH]c1c(C)cccc12,?,?,?,-19%,3.5µM*,9.5µM*
COc1ccccc1-c1noc(CCCC(=O)NC2CCCCC2)n1,0%,1%,-3%,.,0%,2%
COc1cccc(-c2cc(C(F)(F)F)nc(-n3cc(Cl)cn3)n2)c1,-3%,-14%,?,-42%,0%,2%
CCOc1ccc2nc(SCC(=O)c3cccs3)sc2c1,2.8µM*,15µM*,?,?,2.5µM*,2.7µM*
COc1ccc(C2=NN(C(=O)CSc3ncccn3)C(c3cccc(OC)c3OC)C2)cc1 (stereo not given),1%,-2%,?,-4%,1%,-2%
C/C(=N/Nc1nc(-c2ccccc2)cc(-c2ccc(F)cc2)n1)c1cccc(N)c1,-1%,-16%,7.3µM*,-45%,9%,9.5µM*
Cc1cccc(N2CCN(C(c3ccccc3)c3nnc(-c4ccccc4Cl)o3)CC2)c1C (stereo not given),.,.,.,2%,.,?
Brc1cccc(C2Nc3cccc4cccc(c34)N2)c1,8%,-1%,0%,.,17%,?
COc1ccc(-c2cn3c(n2)sc2cc(C(=O)NCc4ccccc4)ccc23)cc1,.,.,.,.,.,2%
Cc1ccc(-c2ccc(CO)o2)cc1N,-9%,-19%,?,-47%,8%,-18%
Cc1ccc(C(=O)N/C(=C\c2ccc(Br)cc2)c2nc(=S)[nH][nH]2)cc1,2%,3%,?,-7%,-3%,?
COc1ccc(CNC(=O)C(C)OC(=O)CN2C(=O)COc3ccccc32)cc1 (stereo not given),-1%,2%,-1%,.,-4%,1%
Cc1ccc(C(=O)OCC(=O)NC2CCCC2)cc1,2%,3%,14%,.,-1%,?
O=C(COc1cc(Cl)ccc1Cl)Nc1ccc2c(c1)CCC2,17%,8%,23%,13%,16%,3%
O=C(NC(=S)NCC1CCCO1)c1ccc(Cl)cc1 (stereo not given),20%,?,?,?,26%,?
O=C(/C=C\Nc1ccc2c(c1)OCO2)c1ccc2c(c1)OCO2,0.79µM*,2.3µM*,?,?,4µM*,0.13µM*
Cc1ccc(-c2nc(SCC(=O)Nc3cc(S(=O)(=O)N4CCCCC4)ccc3Cl)n[nH]2)cc1,-7%,0%,-14%,5%[1.84 µM],-5%,15µM*
COc1cc(/C=N/NC(=O)c2cc(-c3ccco3)nc3ccccc23)cc(OC)c1O,-2%,-5%,?,.,-6%,12µM*
